± gives the standard deviation.

What all share (settings): modulator concentration 10 µM
Assay [1] concerns RAW-Dual (murine macrophage reporter line). Put plainly: NF-kB reporter (SEAP) activity fold change vs agonist alone; higher = enhanced NF-kB activity. The essentials: (§1)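 Compound reached 10 μM final in each well by pin transfer, onto RAW-Dual murine macrophage reporter cells seeded at 50 000 per well in 384-well plates. After 1 hour at 37 °C, the cells were stimulated overnight with a PRR agonist. SEAP in the supernatant was read with QUANTI-Blue at 620 nm absorbance for NF-κB, and Lucia luciferase was read with QUANTI-Luc luminescence for IRF. Each signal was turned into fold change against the mean agonist-only control on the same plate, and two replicate plates were averaged with propagated errors.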

Assay [2] shares this test system. Put plainly: IRF reporter (Lucia luciferase) activity fold change vs agonist alone; higher = enhanced IRF activity. The essentials:
as §1

Assay [3] has the same test system. The assay is described as follows: viability score (confluency relative to resting cells, overnight) (fraction); higher = more viable, active = viable (0.7 or more). The essentials: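 Overnight exposure to 10 μM final compound was carried out on RAW-Dual macrophages in 384-well plates. IncuCyte software generated two confluency masks over all wells imaged with IncuCyte. The viability score gives confluency in relation to resting cells. A compound met the cutoff if each mask exceeded 70% of resting cells.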

Setting [4] is: agonist: CpG ODN 1826 0.5 ug/mL.

Turning to `Cc1ccc(Sc2cc(Sc3ccc(C)cc3)c3noc4c3c2C(=O)c2ccccc2-4)cc1`, the NF-kB reporter in assay [1] (setting [4]) was found to be 0.971 ± 0.078; in assay [1] (agonist: LPS 0.1 ug/mL) it was 1.03 ± 0.075; in assay [1] (agonist: MPLA […]) it was 0.957 ± 0.09. The IRF reporter turned out to be 0.959 ± 0.052 in assay [2] (agonist: 3'3'-cGAMP 10 ug/mL), 1.28 ± 0.21 in assay [2] (agonist: LPS 0.1 ug/mL) and 1.49 ± 0.38 in assay [2] (agonist: MPLA […]). Also, the viability score in assay [3] was 1.01 (active).

Regarding `COc1ccc(Cl)cc1C(=O)N1CCC(S(=O)(=O)c2nncn2C)CC1`, the NF-kB reporter turned out to be 0.944 ± 0.051 in assay [1] (setting [4]), 1.04 ± 0.11 in assay [1] (agonist: LPS 0.1 ug/mL) and 0.858 ± 0.038 in assay [1] (agonist: MPLA […]). Further, the IRF reporter in assay [2] (agonist: 3'3'-cGAMP 10 ug/mL) is 1 ± 0.052; in assay [2] (agonist: LPS 0.1 ug/mL), 1.19 ± 0.085; in assay [2] (agonist: MPLA […]) it was 1.11 ± 0.29. Moreover, in assay [3], the viability score is 0.994 (active).

For the compound `CCCCCn1c(=O)[nH]c2cc(C(=O)N3CCN(C(=O)OCC)CC3)ccc2c1=O`, the NF-kB reporter in assay [1] (setting [4]) worked out at 1.12 ± 0.065; in assay [1] (agonist: LPS 0.1 ug/mL) it was 1.09 ± 0.068; in assay [1] (agonist: MPLA […]) it was 1.02 ± 0.069. In addition, the IRF reporter is 1.01 ± 0.035 in assay [2] (agonist: 3'3'-cGAMP 10 ug/mL), 1.45 ± 0.11 in assay [2] (agonist: LPS 0.1 ug/mL) and 1.24 ± 0.14 in assay [2] (agonist: MPLA […]). Moreover, the viability score in assay [3] is 0.974 (active).

`COc1ccc(Nc2nc(N3CCCCC3)c3cnn(C)c3n2)cc1`: the NF-kB reporter was found to be 0.753 ± 0.043 in assay [1] (setting [4]), 1.23 ± 0.096 in assay [1] (agonist: LPS 0.1 ug/mL) and 1.08 ± 0.048 in assay [1] (agonist: MPLA […]). The IRF reporter in assay [2] (agonist: 3'3'-cGAMP 10 ug/mL) was determined as 0.388 ± 0.02; in assay [2] (agonist: LPS 0.1 ug/mL), 0.967 ± 0.097; in assay [2] (agonist: MPLA […]), 1.23 ± 0.12. Also, the viability score in assay [3] was 0.969 (active).

Take `COc1c2c(nc3ccccc13)OC(C(C)(O)COC(C)=O)C2` (stereo not drawn): the NF-kB reporter in assay [1] (setting [4]) came out at 0.944 ± 0.071; in assay [1] (agonist: LPS 0.1 ug/mL) it was 1.02 ± 0.11; in assay [1] (agonist: MPLA […]), 0.953 ± 0.11. For the same compound, the values for the IRF reporter in assay [2] (agonist: 3'3'-cGAMP 10 ug/mL), in assay [2] (agonist: LPS 0.1 ug/mL) and in assay [2] (agonist: MPLA […]) were 1.04 ± 0.045, 1.42 ± 0.15 and 1.3 ± 0.22, respectively. Moreover, the viability score in assay [3] was 1 (active).

Consider `Cc1cnc2c(c1SCC(=O)N1CCc3ccccc31)c(=O)n(C)c(=O)n2C`, for which the NF-kB reporter in assay [1] (setting [4]) amounted to 1.01 ± 0.057; in assay [1] (agonist: LPS 0.1 ug/mL) it was 1.22 ± 0.18; in assay [1] (agonist: MPLA […]) it was 0.916 ± 0.069. Further, the IRF reporter is 1.01 ± 0.051 in assay [2] (agonist: 3'3'-cGAMP 10 ug/mL), 1.17 ± 0.15 in assay [2] (agonist: LPS 0.1 ug/mL) and 1.14 ± 0.25 in assay [2] (agonist: MPLA […]). Besides, the viability score in assay [3] was 1.01 (active).

For `Cc1cc2c(s1)Nc1ccccc1N=C2N1CCN(C)CC1`, the NF-kB reporter in assay [1] (setting [4]) was 0.278 ± 0.057; in assay [1] (agonist: LPS 0.1 ug/mL), 1.03 ± 0.36; in assay [1] (agonist: MPLA […]), 0.929 ± 0.056. Besides, the results for the IRF reporter in assay [2] (agonist: 3'3'-cGAMP 10 ug/mL), in assay [2] (agonist: LPS 0.1 ug/mL) and in assay [2] (agonist: MPLA […]) were 0.819 ± 0.049, 1.16 ± 0.37 and 0.974 ± 0.075, respectively. In addition, in assay [3], the viability score is 1 (active).

Turning to `O=S(=O)(c1cccc2ccccc12)n1cnc2ccccc21`, the NF-kB reporter in assay [1] (setting [4]) amounted to 1.1 ± 0.084; in assay [1] (agonist: LPS 0.1 ug/mL) it was 1.06 ± 0.11; in assay [1] (agonist: MPLA […]), 0.998 ± 0.1. Also, the IRF reporter is 0.944 ± 0.089 in assay [2] (agonist: 3'3'-cGAMP 10 ug/mL), 1.26 ± 0.25 in assay [2] (agonist: LPS 0.1 ug/mL) and 1.33 ± 0.26 in assay [2] (agonist: MPLA […]). The viability score in assay [3] is 1.01 (active).

As for `CCC(C)(C)C(=O)OC1CC(C)C=C2C=CC(C)C(CCC3CC(O)CC(=O)O3)C21` (stereo not drawn), the NF-kB reporter in assay [1] (setting [4]) was 1.65 ± 0.13; in assay [1] (agonist: LPS 0.1 ug/mL), 1.56 ± 0.11; in assay [1] (agonist: MPLA […]), 1.91 ± 0.18. Besides, the results for the IRF reporter in assay [2] (agonist: 3'3'-cGAMP 10 ug/mL), in assay [2] (agonist: LPS 0.1 ug/mL) and in assay [2] (agonist: MPLA […]) were 0.43 ± 0.014, 0.918 ± 0.087 and 0.524 ± 0.11, respectively. The viability score in assay [3] was 0.912 (active).

Regarding `OCC(CO)N[C@H]1C[C@](O)(CO)[C@@H](O)[C@H](O)[C@H]1O`, the NF-kB reporter in assay [1] (setting [4]) is 0.913 ± 0.054; in assay [1] (agonist: LPS 0.1 ug/mL), 0.924 ± 0.074; in assay [1] (agonist: MPLA […]) it was 0.916 ± 0.046. The figures for the IRF reporter in assay [2] (agonist: 3'3'-cGAMP 10 ug/mL), in assay [2] (agonist: LPS 0.1 ug/mL) and in assay [2] (agonist: MPLA […]) were 0.908 ± 0.058, 1.04 ± 0.065 and 0.884 ± 0.07, respectively. In assay [3], the viability score is 1 (active).

For the compound `COC(=O)c1cccc(-c2ccc(C=NN3C(=O)C4C5C=CC(CC5)C4C3=O)o2)c1` (stereo not drawn), the NF-kB reporter in assay [1] (setting [4]) was 1.04 ± 0.1; in assay [1] (agonist: LPS 0.1 ug/mL), 1.14 ± 0.082; in assay [1] (agonist: MPLA […]), 0.815 ± 0.055. The results for the IRF reporter in assay [2] (agonist: 3'3'-cGAMP 10 ug/mL), in assay [2] (agonist: LPS 0.1 ug/mL) and in assay [2] (agonist: MPLA […]) were 0.867 ± 0.025, 1.55 ± 0.22 and 1.36 ± 0.14, respectively. Moreover, in assay [3], the viability score is 1 (active).

On to `O=C(Cn1cc(S(=O)(=O)c2ccc(F)cc2)c2ccccc21)N1CCCCCC1`, for which the NF-kB reporter in assay [1] (setting [4]) was determined as 0.825 ± 0.12; in assay [1] (agonist: LPS 0.1 ug/mL), 0.902 ± 0.073; in assay [1] (agonist: MPLA […]), 1.02 ± 0.055. Besides, the IRF reporter in assay [2] (agonist: 3'3'-cGAMP 10 ug/mL) is 0.847 ± 0.071; in assay [2] (agonist: LPS 0.1 ug/mL) it was 1.2 ± 0.19; in assay [2] (agonist: MPLA […]), 1.3 ± 0.48. In assay [3], the viability score was 0.972 (active).

As to `Cc1ccc(NC(=O)C(C#N)=Cc2ccc(-c3cccc([N+](=O)[O-])c3)o2)cc1`, the NF-kB reporter in assay [1] (setting [4]) came to 1.07 ± 0.084; in assay [1] (agonist: LPS 0.1 ug/mL), 1.06 ± 0.094; in assay [1] (agonist: MPLA […]), 0.904 ± 0.054. In addition, the IRF reporter in assay [2] (agonist: 3'3'-cGAMP 10 ug/mL) came out at 1 ± 0.076; in assay [2] (agonist: LPS 0.1 ug/mL) it was 1.46 ± 0.1; in assay [2] (agonist: MPLA […]), 1.18 ± 0.14. The viability score in assay [3] was 1.01 (active).

Consider `CN1CCN(C(c2ccccc2)c2ccccc2)CC1.Cl.Cl`, for which the NF-kB reporter in assay [1] (setting [4]) is 0.727 ± 0.12; in assay [1] (agonist: LPS 0.1 ug/mL) it was 0.833 ± 0.21; in assay [1] (agonist: MPLA […]), 0.89 ± 0.05. Moreover, the IRF reporter in assay [2] (agonist: 3'3'-cGAMP 10 ug/mL) came out at 0.701 ± 0.023; in assay [2] (agonist: LPS 0.1 ug/mL), 1.25 ± 0.29; in assay [2] (agonist: MPLA […]), 1.03 ± 0.084. Also, in assay [3], the viability score is 0.985 (active).

(Values after the supplement of paper PMC10646978.)
